# This is a sample that favours compounds with a hit; in the whole collection about 19% have one here.
# DT40 TDP1 CPT: qHTS for Inhibitors of human tyrosyl-DNA phosphodiesterase 1 (TDP1): qHTS in cells in presence of CPT. chicken DT40 Tdp1-/-;hTDP1 cells + 20 nM CPT, ATP luminescence, 48 h. Potency, µM (top dose mostly 46.2 µM), usual class: inhibitors. actives 12% (n = 420,000). AID 686979, 2013; also: nearly all actives have a fitted effect of over 55% in size
#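 Chicken DT40 Tdp1-/- cells stably complemented with human TDP1 were seeded at 400 cells/well in medium containing 20 nM camptothecin, exposed to pin-transferred compounds, and grown at 37 °C for at least 48 hr. Viability was read as ATP luminescence.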
# ELG1 DNA repair: qHTS screen for small molecules that inhibit ELG1-dependent DNA repair in human embryonic kidney (HEK293T) cells expressing luciferase-tagged ELG1; Potency, µM (top dose mostly 46.1 µM), usual class: inhibitors; AID 504467, 2011; HEK293T ELG1-luciferase reporter, luminescence, 16 h; DNA damage induced by 5-fluorouridine; actives 2.3% (n = 330,000); also: nearly all actives have a fitted effect of over 55% in size
#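 5-Fluorouridine DNA damage + compound/DMSO, 2,000 cells/well, 16 h, 37 °C/5% CO2. ONE-Glo, 30 min RT, luminescence. Readout = decrease in reporter signal.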
# HT1080 IDH1KD tx: qHTS for induction of synthetic lethality in tumor cells producing 2HG: qHTS for the HT-1080-IDH1KD cell line | Potency, µM (highest dose often 46.1 µM), usual class: cytotoxic | HT-1080 IDH1 knockdown viability, ATP luminescence, 48 h | AID 686971, 2013 | actives 2% (n = 360,000)
#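 Cytotoxicity counter-line: IDH1KD HT-1080, 48 h, CellTiter-Glo. Curves classed by r2, magnitude and activity.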
# DT40 TDP1 no CPT: qHTS for Inhibitors of human tyrosyl-DNA phosphodiesterase 1 (TDP1): qHTS in cells in absence of CPT | DT40 Tdp1-/- hTDP1 cells, no CPT, ATP luminescence, 48 h | Potency, µM (top dose mostly 46.2 µM), most hits filed as inhibitors | actives 15% (n = 420,000) | AID 686978, 2013; also: nearly all actives have a fitted effect of over 55% in size
#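 Cells were dispensed at 400 per well, compounds added by pin tool, plates incubated ≥48 hr at 37 °C, then CellTiter-Glo added for 30 min at room temperature before luminescence reading. Line: DT40 Tdp1-/- complemented with hTDP1; camptothecin omitted.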
# IL1B secr inh: qHTS for Inhibitors of Inflammasome Signaling: IL-1-beta AlphaLISA Primary Screen. activity change, % at 57.5 µM. AID 743279, 2014. actives 4.7% (n = 360,000). THP-1 LPS/ATP IL-1B secretion, AlphaLISA, 16 h; active compounds read low; in the data active = activity change below about -50%; inconclusive = mostly about -30% to -49%
#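 Secreted IL-1B measured by AlphaLISA bead assay after 16 h compound exposure of THP-1 cells; compounds (final up to 57.5 uM) added 1 h before LPS (250 ng/mL) and ATP (1.25 mM) stimulation; lower signal means less secretion.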
# HT1080-NT tox: qHTS for induction of synthetic lethality in tumor cells producing 2HG: qHTS for the HT-1080-NT fibrosarcoma cell line; HT-1080-NT fibrosarcoma viability, CellTiter-Glo ATP luminescence, 48 h; Potency, µM (titrated, usually from 46.1 µM), usual class: cytotoxic; actives 1.6% (n = 360,000);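 also: NT is the 2HG producing partner of a matched IDH1 knockdown line; nearly all actives have a fitted effect of over 55% in size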
#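 750 cells/well, RPMI + 5% FBS; 2 h settle, compound pin-transfer, 48 h at 37 degrees C. CellTiter-Glo 10 min RT, luminescence. Normalized to DMSO and media-only wells.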
# A number is an active result; - = inactive; ? = inconclusive; . = no result shown. Unless noted, calls follow the shape of the dose curve; as a rule, active = well fitted curve in the direction sought with a large enough effect; inconclusive = small, poorly fitted or top-dose-only effect, or another doubt; inactive = no such curve, though single readings can be large; an effect the other way counts as inactive or inconclusive.
SMILES,DT40 TDP1 CPT,ELG1 DNA repair,HT1080 IDH1KD tx,DT40 TDP1 no CPT,IL1B secr inh,HT1080-NT tox
O=C(c1ccccc1)n1nc(-c2ccccc2)nc1NCc1ccco1,-,?,-,-,-,-
CC(=O)c1ccc(N2CCN(C(=S)Nc3cccc(F)c3)CC2)cc1,?,-,?,15µM,-,?
COc1ccc(CN2CCN(C(=O)c3ccc(CNS(=O)(=O)c4ccc(C)cc4)cc3)CC2)c(OC)c1OC,13µM,9.2µM,-,13µM,-,-
O=C1c2cccc3c(N4CCCCC4)ccc(c23)C(=O)N1c1cccc(O)c1,?,-,?,?,-68,-
O=C(CCOc1ccccc1)N1CCN(c2ccc(O)cc2)CC1,?,?,4.6µM,?,-,1.5µM
CC(C)C(=O)N1CCC(c2nc(-c3ccc(S(=O)(=O)N4CCCC4)cc3)no2)CC1,?,-,-,?,-,-
CCOC(=O)N1CCC(NC(=O)c2cc3c(-c4ccc(OC)c(OC)c4)nn(C)c3s2)CC1,?,7.3µM,-,21µM,-,-
Cc1cc(-c2csc3nc[nH]c(=S)c23)cc(C)c1C,5.8µM,-,14.6µM,5.17µM,-,16.4µM
CN(C)C(=O)c1ccc(NC(=O)c2cccc(S(=O)(=O)N3CCCCCC3)c2)cc1,-,-,-,?,-,-
Cc1ccc2[nH]c(=O)c(CN(Cc3cccnc3)Cc3nnnn3CCN3CCOCC3)cc2c1,?,-,-,20.6µM,-,-
CCc1nnc(NC(=O)c2sc3nc4c(cc3c2N)CCCCC4)s1,?,?,-,?,-,-
CCCCCCC1/C(=N\NC(=O)c2ccccc2)CCC1C(=O)OC (configuration not stated),?,-,-,-,-,-
Cc1ccccc1CN(c1ccc(C(=O)Nc2ccccc2C(=O)NCc2ccco2)cc1)S(C)(=O)=O,?,7.31µM,?,?,-,-
Cc1cccc(C)c1NC(=O)Cn1nnc(C(=O)Nc2c(C)cccc2C)c1N,-,.,.,-,.,.
O=C(NCCc1ccccc1)C1CCC(CNS(=O)(=O)c2ccccc2)CC1 (configuration not stated),-,-,-,-,-,-
Cc1ncc(C[n+]2csc(CCOC(=O)CC3C4CC5CC(C4)CC3C5)c2C)c(N)n1 (configuration not stated),-,-,-,-,-,-
CCCCNC(=O)c1nc(-c2cccnc2OC)oc1-c1ccc(Cl)cc1,16µM,.,-,23µM,-,-
O=C1CCC(CCC(=O)N2CCCC(C(=O)c3cccc(C(F)(F)F)c3)C2)=NN1 (configuration not stated),-,-,-,-,-,-
CCCCCCSc1ccc([C@@H]2[C@@H]3C(=O)N(C)C(=O)[C@@H]3[C@]3(C(=O)OC)CCCCN23)cc1,9.2µM,-,?,26µM,?,?
CC(C(=O)Nc1ccc2[nH]c(=O)[nH]c2c1)N1CCN(Cc2ccc3c(c2)OCO3)CC1 (configuration not stated),-,-,-,-,-,-
CCOC(=O)/C(C#N)=C\c1cc(C)n(-c2ccccc2)c1C,?,?,-,?,-,-
CCOC(=O)N1CCC(Nc2ncnc3c2cnn3-c2ccc(C)cc2C)CC1,10µM,?,-,8.2µM,-,-
CCNc1nc2ccccc2[nH]1,-,-,-,-,-,-
CN1C(=O)OC(C)(C)C1=O,-,.,.,-,.,.
CCOC(=O)N1CCN(C(=O)CNC(=O)c2nn(-c3ccc(OC)c(OC)c3)c(=O)c3ccccc23)CC1,-,?,-,?,-,-
O=C(NC1CCS(=O)(=O)C1)c1cccc(Cl)c1 (configuration not stated),-,?,-,-,-,-
CCOc1ccc(NC(=O)c2cc3cc(C)ccc3n2C)cc1,-,.,.,-,.,.

# Compound activity (PubChem BioAssay)
